m5-HT2A agonist – activates the mouse 5-HT2A serotonin receptor. P35363. CHO-K1 mHTR2A beta-arrestin complementation, luminescence; percent of 30 µM serotonin response. activation, % at 7.6 µM. 360,000 tested, 0.66% active. AID 624169;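 active = activation above a run cutoff, the mean activation of all tested compounds plus 3 SD, cut at about 14% in these data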
Target sequence (P35363 whole entry, looked up): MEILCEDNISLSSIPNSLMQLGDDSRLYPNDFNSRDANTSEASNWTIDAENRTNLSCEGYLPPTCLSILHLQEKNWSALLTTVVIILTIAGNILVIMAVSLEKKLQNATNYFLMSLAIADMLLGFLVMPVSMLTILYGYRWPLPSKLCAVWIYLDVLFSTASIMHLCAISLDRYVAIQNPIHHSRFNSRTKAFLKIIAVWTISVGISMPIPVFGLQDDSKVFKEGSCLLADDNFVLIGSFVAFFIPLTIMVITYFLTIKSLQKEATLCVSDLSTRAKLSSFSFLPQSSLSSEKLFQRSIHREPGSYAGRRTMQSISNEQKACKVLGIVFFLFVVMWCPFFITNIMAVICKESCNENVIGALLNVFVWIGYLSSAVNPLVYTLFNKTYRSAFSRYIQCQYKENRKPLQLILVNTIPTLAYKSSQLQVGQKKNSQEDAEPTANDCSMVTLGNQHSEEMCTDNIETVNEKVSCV
MOR-DOR ag – OPRM1-OPRD1 heterodimerization agonism. activation, % at 9.3 µM. 340,000 tested, 0.3% active. P35372+P41143. cells, luminescence; in the data active = activation above about 18%
HTR5A inv ctr – HTR5A inverse agonism, opioid heterodimer counter-screen | AID 504634 | HTR5A cell line, luminescence | 340,000 tested, 0.083% active | P47898 | inhibition, % at 9.3 µM; in the data active = inhibition mostly above about 23%, no sharp cut-off; inactive = mostly below about 18%
OPRM1-OPRD1 inv – inverse agonists of human mu-delta opioid receptor heterodimerization; inhibition, % at 9.3 µM; P35372+P41143; cell-based MOR-DOR heterodimer luminescence, inverse agonism; 340,000 tested, 0.21% active; in the data active = inhibition above about 22%, passing the limit was not always enough
HTR5A ag ctr – activates human HTR5A in OPRM1-OPRD1 agonist counter-screen | HTR5A agonist assay, luminescence, cell-based | activation, % at 9.3 µM | P47898 | 340,000 tested, 0.61% active; in the data active = activation mostly above about 9.5%, no sharp cut-off; inactive = mostly below about 7.6%
OPRM1 ag – activates human mu opioid receptor in HTR2A counterscreen; 2,300 tested, 5.3% active; activation, % at 9.3 µM; shares compounds with m5-HT2A agonist; U2OS OPRM1 beta-arrestin PathHunter, luminescence; DMSO 0%, DAMGO 9.3 µM 100%;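 active = mean activation above the mean of DMSO-only wells plus 3 SD, cut at about 0.5% in these data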
HTR2A ag conf – confirmation of mouse HTR2A serotonin receptor agonists; shares compounds with m5-HT2A agonist; CHO-K1 PathHunter beta-arrestin recruitment, luminescence; DMSO 0%, 30 µM serotonin 100%; activation, % at 7.6 µM; 2,300 tested, 19% active; AID 624381;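 active = mean activation across triplicates above the hit threshold derived in the original primary screen, cut at about 15% in these data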
Each line names hits and unclear results; the compound was inactive in the other large screens (follow-up assays come after a bar, where shown). Only some compounds are listed: those with a hit (about 1.6% of all), similar ones and a draw of the others.

COc1ccccc1CNCC(=O)Nc1ccccc1-n1cccc1	m5-HT2A agonist 16.0 | OPRM1 ag inactive | HTR2A ag conf inactive
Cc1cnc(CN(C)C(=O)C2CCC(=O)N(CCc3ccccc3)C2)[nH]1 (stereo not drawn)	m5-HT2A agonist 20 | OPRM1 ag inactive | HTR2A ag conf inactive
COc1ccc(NC(=S)N(CCc2c(C)[nH]c3ccc(C)cc23)Cc2ccco2)cc1	m5-HT2A agonist 23.3 | OPRM1 ag inactive | HTR2A ag conf inactive
N#Cc1ccccc1C[C@H](N)C(=O)NC[C@H]1O[C@@H](n2ccc(N)nc2=O)[C@H](O)[C@@H]1O	m5-HT2A agonist 29 (no result: MOR-DOR ag, HTR5A inv ctr, OPRM1-OPRD1 inv, HTR5A ag ctr) | OPRM1 ag inactive | HTR2A ag conf inactive
COc1cccc2c1cc1c(=O)n(CC(=O)N3CCC(C)CC3)nc(C)n12	m5-HT2A agonist 17.0 | OPRM1 ag inactive | HTR2A ag conf 57.4
CC(=O)N1CCc2cc(C(=O)CN3CCN(c4ccccn4)CC3)ccc21	m5-HT2A agonist 18.0 | OPRM1 ag inactive | HTR2A ag conf 116.5
CS(=O)(=O)Nc1cccc(NC(=O)c2cccc3c(-c4cccnc4)coc23)c1	none (no result: MOR-DOR ag, HTR5A inv ctr, OPRM1-OPRD1 inv, HTR5A ag ctr)
CCN(Cc1ccccc1)C(=O)C(=O)c1cn(CC(=O)N2CCCC2)c2ccccc12	m5-HT2A agonist 16 | OPRM1 ag inactive | HTR2A ag conf inactive
CN1CCN(c2nc3c(c(=O)[nH]c(=O)n3C)n2CCCSc2ncccn2)CC1	none
O=C(CSc1ccccc1)Nc1nccs1	none
CC(C)COC(=O)N(C)C[C@H]1OCc2cnnn2CCCC(=O)N([C@H](C)CO)C[C@@H]1C	none (no result: MOR-DOR ag, HTR5A inv ctr, OPRM1-OPRD1 inv, HTR5A ag ctr)
Cc1c(Cl)cccc1NC(=S)NN	none
COCc1ccc(CN2CCC(n3nccc3NC(=O)C(OC)c3ccccc3)CC2)o1 (stereo not drawn)	m5-HT2A agonist 15 | OPRM1 ag inactive | HTR2A ag conf inactive
O=C1c2c(-c3ccc(Br)cc3)noc2CCN1Cc1cn(Cc2cccnc2)nn1	none (no result: MOR-DOR ag, HTR5A inv ctr, OPRM1-OPRD1 inv, HTR5A ag ctr)
COc1ccc(NC(=O)CCCNC(=O)c2ccc(Cl)cc2)cc1S(=O)(=O)N1CCOCC1	m5-HT2A agonist 15 | OPRM1 ag inactive | HTR2A ag conf inactive
CC(C)Cc1cc(C(=O)Nc2sc3c(c2C#N)CCC3)no1	m5-HT2A agonist 17.4 | OPRM1 ag inactive | HTR2A ag conf inactive
CCN(Cc1ccccc1)C(=O)Cn1cc(S(=O)(=O)NC)c(S(=O)(=O)NC)c1	m5-HT2A agonist 16.5 | OPRM1 ag inactive | HTR2A ag conf inactive
Cc1csc2nc(CNS(=O)(=O)c3ccc4c(c3)OCCO4)cn12	none
Cc1ccc(C)c(S(=O)(=O)NNC(=O)c2sc(NS(=O)(=O)c3ccccc3)nc2C)c1	none
CCOC(=O)N1CCC(c2cc(=O)n3[nH]cc(C(=O)OC)c3n2)CC1	m5-HT2A agonist 20 | OPRM1 ag inactive | HTR2A ag conf inactive
COc1ccc(C(CC(=O)O)N2Cc3ccccc3C2=O)cc1OC (stereo not drawn)	none
Cc1csc(NC(=O)C2CCCN(S(=O)(=O)c3ccc4c(c3)oc(=O)n4C)C2)n1 (stereo not drawn)	m5-HT2A agonist 21.3 | OPRM1 ag inactive | HTR2A ag conf inactive
O=C(NCc1ccccn1)C1(C(F)(F)F)C/C(=C\CCO)CCCO1 (stereo not drawn)	none
O=C(NCCc1c[nH]c2ccccc12)/C(=C\c1cccnc1)NC(=O)c1ccco1	none
Cc1ccc(C(=O)Nc2ccc(Nc3ccccc3)cc2)cc1C	none
COc1ccc(S(=O)(=O)NCC2CCCN(C(=O)c3cccnc3C)C2)cc1 (stereo not drawn)	m5-HT2A agonist 15.3 | OPRM1 ag inactive | HTR2A ag conf inactive
CC(C)C[C@H]1C(=O)N2CCC[C@H]2[C@]2(O)O[C@](NC(=O)C3C=C4c5cccc6[nH]c(Br)c(c56)C[C@H]4N(C)C3)(C(C)C)C(=O)N12 (stereo partly drawn)	m5-HT2A agonist 48 | OPRM1 ag inactive | HTR2A ag conf 174
CC1(OC(=O)C2CCCC2)C(=O)C=C2C=C(c3ccsc3)N(C3CC3)C=C2C1=O (stereo not drawn)	m5-HT2A agonist 14.8 | OPRM1 ag inactive | HTR2A ag conf inactive
COc1ccc(-c2cn(-c3ccc(C)c(C)c3)c(=S)[nH]2)cc1OC	none
